In PubChem BioAssay (EPA / NIEHS) one finds outcome and AC50 data, which are given here for 4 compounds.

One may read the AC50 as the concentration giving half of the maximal activity seen.

“And” between values parts separate entries of the source, which are not always exact repeats. Equal entries are not always repeated. The source made the active and inactive calls. Rule for the calls: active = hit-call score of the fitted dose curve at least 0.9, where 1 is the maximum; inactive = score below 0.9.

Read-out in experiment [1]: Interleukin-1 alpha (IL1a), IL1A (gene 3552)
The experiment in a line: BSK_KF3CT_IL1a: BioMAP Diversity Plus: KF3CT Assay for Interleukin-1 alpha (IL1a) Biomarker Activity (AID 2283070). The conditions noted are these: primary human keratinocytes with fibroblasts; actives raise or lower the signal. The gist of the method: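 Human keratinocyte plus foreskin fibroblast primary co-culture, sampled 24 h after chemical dosing. IL-1a measured by ELISA; responses fitted bidirectionally against DMSO baseline (negative control), so gain or loss of signal both count.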

Read-out in experiment [2]: TIMP metallopeptidase inhibitor 2 (TIMP2), TIMP2 (gene 7077)
Kind of experiment: BSK_KF3CT_TIMP2: BioMAP Diversity Plus: KF3CT Assay for TIMP metallopeptidase inhibitor 2 (TIMP2) Biomarker Activity (AID 2283071). The conditions noted are these: primary human keratinocytes with fibroblasts; actives raise or lower the signal. A digest of the protocol: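 Cells: human keratinocytes co-cultured with foreskin fibroblasts. Treat with chemical, 24 h. Measure TIMP-2 by ELISA; fit curves bidirectionally vs DMSO baseline.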

Read-out in experiment [3]: C-C motif chemokine 2 (Homo sapiens) (UniProt P13500)
Kind of experiment: BSK_KF3CT_MCP1: BioMAP Diversity Plus: KF3CT Assay for Monocyte Chemoattractant Protein 1 (MCP1/CCL2) Biomarker Activity (AID 2283073). The conditions noted are these: primary human keratinocytes with fibroblasts; actives raise or lower the signal. The gist of the method:
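ELISA read-out of MCP-1, 24 h post-dose, in primary human skin keratinocytes co-cultured with fibroblasts. Parallel SRB staining monitors cytotoxicity; changes fitted both directions relative to DMSO.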

Read-out in experiment [4]: Matrix Metallopeptidase 9 (MMP9), MMP9 (gene 4318)
The experiment in a line: BSK_KF3CT_MMP9: BioMAP Diversity Plus: KF3CT Assay for Matrix Metallopeptidase 9 (MMP9) Biomarker Activity (AID 2283074).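 For AC50: MMP9 protein level quantified by ELISA in the co-culture.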 The conditions noted are these: primary human keratinocytes with fibroblasts; actives raise or lower the signal. A digest of the protocol:
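Keratinocyte plus foreskin fibroblast human primary skin co-culture was dosed with chemical and MMP-9 was quantified by ELISA 24 h later. Bidirectional curve fitting used DMSO as negative control and activity baseline.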

Read-out in experiment [5]: CD40, CD40 (gene 958)
Kind of experiment: BSK_LPS_CD40: BioMAP Diversity Plus: LPS Assay for CD40 Biomarker Activity (AID 2283076). Particulars: primary human HUVEC with PBMC; actives raise or lower the signal. The gist of the method:
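In the LPS system of human endothelial cells with peripheral blood mononuclear cells, CD40 levels were read by ELISA 24 h post-treatment. Signal changes in either direction were fitted against the DMSO baseline, with parallel SRB protein staining.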

Read-out in experiment [6]: Interleukin-8 (IL8), CXCL8 (gene 3576)
Kind of experiment: BSK_LPS_IL8: BioMAP Diversity Plus: LPS Assay for Interleukin-8 (IL8) Biomarker Activity (AID 2283078). Particulars: primary human HUVEC with PBMC; actives raise or lower the signal. The gist of the method:
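ELISA read-out of IL-8 after 24 h chemical treatment of LPS-activated endothelial/PBMC human primary co-cultures. Changes either up or down relative to DMSO; overt cytotoxicity checked by sulforhodamine B staining in parallel wells.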

Experiment [7] can be described thus: BSK_LPS_SRB: Viability Assessment in the BioMAP Diversity Plus: LPS Assay (AID 2283079).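 Note: total protein by sulforhodamine B absorbance as a cytotoxicity measure; measured one day after compound addition.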 Particulars: primary human HUVEC with PBMC. A digest of the protocol:
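SRB viability endpoint: cells fixed with 10% TCA, stained with 0.1% SRB, read at 560 nm, 24 h post-dose. HUVEC/PBMC co-culture; signal change in either direction scored relative to DMSO.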

Experiment [8] can be described thus: BSK_LPS_PGE2: BioMAP Diversity Plus: LPS Assay for Prostaglandin E2 (PGE2) Biomarker Activity (AID 2283082).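 For AC50: secreted prostaglandin E2 measured by ELISA in LPS-stimulated co-culture.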 The conditions noted are these: primary human HUVEC with PBMC; actives raise or lower the signal. A digest of the protocol:
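LPS-activated HUVEC/PBMC co-culture; cmpd dosed, 24 h; PGE2 by ELISA; bidirectional fit vs DMSO; SRB (0.1%, TCA-fixed, 560 nm) in parallel plates for overt cytotox.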

Read-out in experiment [9]: Macrophage colony-stimulating factor (MCSF), CSF1 (gene 1435)
Kind of experiment: BSK_LPS_MCSF: BioMAP Diversity Plus: LPS Assay for Macrophage colony-stimulating factor (MCSF) Biomarker Activity (AID 2283083). The conditions noted are these: primary human HUVEC with PBMC; actives raise or lower the signal. A digest of the protocol: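 Bidirectional fitting against DMSO was applied to M-CSF levels read by ELISA at 24 h post-dose. The system pairs human umbilical vein endothelium with peripheral blood mononuclear cells; parallel SRB staining tracked cytotoxicity.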

Read-out in experiment [10]: Tissue Factor, F3 (gene 2152)
The experiment in a line: BSK_LPS_TissueFactor: BioMAP Diversity Plus: LPS Assay for Tissue Factor Biomarker Activity (AID 2283084). The conditions noted are these: primary human HUVEC with PBMC; actives raise or lower the signal. The gist of the method: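 Compound was added to an endothelial cell/PBMC co-culture, and after 24 h tissue factor (CD142) was read by ELISA. Gain or loss of signal was fitted against a DMSO baseline, and parallel SRB staining (560 nm) tracked overt cytotoxicity.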

Read-out in experiment [11]: Tumor necrosis factor (Homo sapiens) (UniProt P01375)
The experiment in a line: BSK_LPS_TNFa: BioMAP Diversity Plus: LPS Assay for Tumour Necrosis Factor alpha (TNFa) Biomarker Activity (AID 2283085).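 For AC50: TNFa protein level quantified by ELISA in the co-culture.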 Particulars: primary human HUVEC with PBMC; actives raise or lower the signal. The gist of the method:
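Read-out is ELISA of TNFa in primary human endothelial cell–PBMC co-cultures at 24 h after compound. Activity in either direction was fitted against DMSO.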

Read-out in experiment [12]: Vascular cell adhesion molecule 1 (VCAM1), VCAM1 (gene 7412)
The experiment in a line: BSK_LPS_VCAM1: BioMAP Diversity Plus: LPS Assay for Vascular cell adhesion molecule 1 (VCAM1) Biomarker Activity (AID 2283086). Particulars: primary human HUVEC with PBMC; actives raise or lower the signal. The gist of the method: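 HUVEC + PBMC co-culture, LPS system; compound 24 h; VCAM-1 by ELISA; bidirectional fit vs DMSO control; parallel SRB (0.1%, TCA-fixed, 560 nm) for cytotoxicity.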

Read-out in a further experiment: CD38, CD38 (gene 952)
Kind of experiment: BSK_SAg_CD38: BioMAP Diversity Plus: SAg Assay for CD38 Biomarker Activity (AID 2283087). The conditions noted are these: primary human HUVEC with PBMC; actives raise or lower the signal. The gist of the method: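 Human HUVEC plus PBMC co-culture stimulated with superantigen; CD38 measured by ELISA 24 h after chemical dosing. Fluorescence read-out, bidirectional fit against DMSO; cytotoxicity tracked in parallel by SRB and Alamar Blue.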

Read-out in experiment [13]: CD40, CD40 (gene 958)
The experiment in a line: BSK_SAg_CD40: BioMAP Diversity Plus: SAg Assay for CD40 Biomarker Activity (AID 2283088). Particulars: primary human HUVEC with PBMC; actives raise or lower the signal. A digest of the protocol: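 CD40 is measured by fluorescence ELISA in an endothelial/PBMC primary human co-culture at 24 h post-dose. Fitting is bidirectional, DMSO baseline. Parallel SRB staining (560 nm) flags cytotoxicity.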

Read-out in another experiment: CD69, CD69 (gene 969)
Kind of experiment: BSK_SAg_CD69: BioMAP Diversity Plus: SAg Assay for CD69 Biomarker Activity (AID 2283089).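 For AC50: cell surface CD69 protein quantified by ELISA with fluorescence detection.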 The conditions noted are these: primary human HUVEC with PBMC; actives raise or lower the signal. A digest of the protocol:
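ELISA, fluorescence read-out: CD69 on human umbilical vein endothelial cell + PBMC co-culture, 24 h post-dosing. Gain or loss of signal fitted bidirectionally against DMSO baseline.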

Read-out in experiment [14]: Monocyte Chemoattractant Protein-1 (MCP1), CCL2 (gene 6347)
The experiment in a line: BSK_LPS_MCP1: BioMAP Diversity Plus: LPS Assay for Monocyte Chemoattractant Protein-1 (MCP1) Biomarker Activity (AID 2283081).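 Note: secreted MCP-1 protein quantified by ELISA in culture supernatant.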 The conditions noted are these: primary human HUVEC with PBMC; actives raise or lower the signal. A digest of the protocol:
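Secreted MCP-1 read by ELISA at 24 h post-dosing in an LPS-activated co-culture of endothelial cells with peripheral blood mononuclear cells. Fits run in both directions, DMSO as baseline; parallel SRB staining tracks overt cytotoxicity.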

Read-out in experiment [15]: E-selectin (Homo sapiens) (UniProt P16581)
The experiment in a line: BSK_LPS_Eselectin: BioMAP Diversity Plus: LPS Assay for Eselectin Biomarker Activity (AID 2283077). The conditions noted are these: primary human HUVEC with PBMC; actives raise or lower the signal. A digest of the protocol: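 E-selectin ELISA on LPS-stimulated endothelial cell/PBMC co-cultures, read 24 h post-treatment; gains and losses fitted against DMSO. Parallel SRB staining (0.1% SRB after 10% TCA fixation, 560 nm) flags overt cytotoxicity.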

Sequence of Tumor necrosis factor (Homo sapiens) (P01375 whole entry, looked up): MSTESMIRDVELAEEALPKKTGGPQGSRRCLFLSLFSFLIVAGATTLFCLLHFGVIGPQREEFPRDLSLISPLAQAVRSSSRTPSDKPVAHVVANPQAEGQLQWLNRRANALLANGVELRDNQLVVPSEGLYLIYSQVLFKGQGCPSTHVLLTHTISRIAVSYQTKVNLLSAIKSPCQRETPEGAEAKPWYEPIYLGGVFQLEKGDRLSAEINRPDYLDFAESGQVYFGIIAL
Sequence of E-selectin (Homo sapiens) (P16581 whole entry, looked up): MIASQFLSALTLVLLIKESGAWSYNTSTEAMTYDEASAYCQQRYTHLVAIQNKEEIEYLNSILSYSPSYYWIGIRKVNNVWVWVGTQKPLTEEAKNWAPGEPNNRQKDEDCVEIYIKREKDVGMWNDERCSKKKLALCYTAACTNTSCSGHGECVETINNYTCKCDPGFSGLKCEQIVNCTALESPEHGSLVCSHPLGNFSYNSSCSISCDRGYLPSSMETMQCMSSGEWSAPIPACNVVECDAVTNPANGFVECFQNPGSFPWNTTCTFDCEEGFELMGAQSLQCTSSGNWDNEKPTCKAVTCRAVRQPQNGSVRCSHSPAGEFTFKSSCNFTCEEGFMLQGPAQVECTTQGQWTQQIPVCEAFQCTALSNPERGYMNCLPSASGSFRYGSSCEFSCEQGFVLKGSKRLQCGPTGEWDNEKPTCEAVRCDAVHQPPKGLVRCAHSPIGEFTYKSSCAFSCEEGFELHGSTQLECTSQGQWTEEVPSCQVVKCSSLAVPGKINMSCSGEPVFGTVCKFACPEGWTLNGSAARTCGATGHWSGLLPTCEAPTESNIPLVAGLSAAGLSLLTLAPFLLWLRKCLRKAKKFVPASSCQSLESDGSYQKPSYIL

Turning to `CCC1(C)C(=O)N(Cl)C(=O)N1Cl` (configuration not stated), the outcome in experiment [1] was “inactive”; in experiment [2], “inactive”; in [3], “inactive”; in [4] it was “inactive”; in the experiment with CD40, CD40 (gene 958) [5], “inactive”; in experiment [6], “inactive”. Also, the result in experiment [7], in experiment [8], in [9], in [10], in experiment [11] and in [12] was inactive. Also, the outcome with CD38, CD38 (gene 952) was “inactive”; with CD40, CD40 (gene 958) [13], “inactive”; with CD69, CD69 (gene 969), “inactive”.

In the case of `CC/C=C\C/C=C\C/C=C\CCCCCCCC(=O)OC`, the AC50 in [1] is 12.2 µM (active); in experiment [2] it was 7.17 µM (active); in experiment [3], 5.29 µM (active); in experiment [4] it was 12.2 µM (active); with CD40, CD40 (gene 958) [5] it was 20 µM (active); in [6] it was 29 µM (active). The AC50 in experiment [7] was 27.8 µM (active); in experiment [14] it was 30.6 µM (active); in experiment [8], 5.75 µM (active); in experiment [9] it was 17.5 µM (active); in [10] it was 12.6 µM (active); in experiment [11] it was 13.7 µM (active). The concentration at half-maximal activity (AC50) in experiment [12] is 27.3 µM (active); in the experiment with CD38, CD38 (gene 952) it was 15.1 µM (active); in the experiment with CD40, CD40 (gene 958) [13], 14.8 µM (active); with CD69, CD69 (gene 969) it was 21.6 µM (active).

As to `Oc1ccccc1Cc1ccccc1O`, the outcome in experiment [1] is “inactive”; in [2], “inactive”; in experiment [3], “inactive”; in experiment [4], “inactive”; in the experiment with CD40, CD40 (gene 958) [5] it was “inactive”; in experiment [15], “inactive”. Moreover, the outcome in [6], in experiment [7], in experiment [9], in experiment [10], in [11] and in [12] was inactive. The outcome with CD38, CD38 (gene 952) was “inactive”; with CD40, CD40 (gene 958) [13], “inactive”; in the experiment with CD69, CD69 (gene 969), “inactive”. The AC50 in experiment [8] was 2.47 µM (active) and 1.8 µM (active).

With `C1CNCCN1`, the outcome in [1] was “inactive”; in experiment [2], “inactive”; in experiment [3], “inactive”; in [4] it was “inactive”; with CD40, CD40 (gene 958) [5], “inactive”; in experiment [6], “inactive”. For the same compound, the result in experiment [7], in [8], in [9], in experiment [10], in [11] and in [12] was inactive. For the same compound, the outcome with CD38, CD38 (gene 952) is “inactive”; in the experiment with CD40, CD40 (gene 958) [13], “inactive”; in the experiment with CD69, CD69 (gene 969) it was “inactive”.
